Holding throughout (experiment): NCI-60 one-dose screen, 48 h (100 = growth as untreated, 0 = no growth, -100 = all killed)
Holding throughout (conditions): 10 µM unless noted

In experiment [1] the test system is SK-MEL-2 melanoma.
Experiment [2] concerns EKVX NSCLC.
Experiment [3] has as its system SN12C renal.
For experiment [4], the system named is UO-31 renal.
For experiment [5], the system named is TK-10 renal.
The test system of experiment [6] is ACHN renal.
Experiment [7] deals with A498 renal.
Experiment [8] has as its system CCRF-CEM leukemia.
Experiment [9] deals with MOLT-4 leukemia.
The subject of experiment [10] is SR leukemia.
The test system of experiment [11] is RPMI-8226 leukemia.
Experiment [12] concerns OVCAR-8 ovarian.
For experiment [13], the system named is OVCAR-5 ovarian.
Experiment [14] deals with OVCAR-4 ovarian.
Experiment [15] deals with IGROV1 ovarian.
Experiment [16] relates to HS 578T breast.
The subject of experiment [17] is NCI/ADR-RES ovarian.
Experiment [18] deals with SK-OV-3 ovarian.
Experiment [19] relates to OVCAR-3 ovarian.

The record followed here is PubChem BioAssay (NCI).

The panel holds about 83,000 compounds, 20% with a hit somewhere; the sample as a whole holds those more often.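 Note: values are percent growth. 100 is the growth of untreated cells, values between 100 and 0 indicate rising inhibition; between -100 and 0 indicates cell death.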 Unmarked numbers belong to inactive results. The source made the active and inactive calls. How the source made its calls: active means growth percent below 10; inactive means the rest.

For `Fc1ccc(/C=N/n2c(-c3cc(Cl)cc(Cl)c3Cl)nn(CNc3ccc(Cl)nn3)c2=S)cc1`, the growth was 98.1% in experiment [1]; 104% in [2]; 102% in experiment [3]; 89.4% in experiment [4]; 103% in experiment [5]; 104% in experiment [6]. The growth was 105% in [7]; -70.4% (active) in experiment [8]; 75.1% in experiment [9]; 79.7% in experiment [10]; 82.4% in experiment [11]; 95.7% in experiment [12]. The growth is 89.9% in experiment [13]; 91.8% in experiment [14]; 96.3% in experiment [15]; 108% in experiment [16]; 86.7% in experiment [17].

In the case of `CC1(C)N=C(N)N=C(N)N1c1ccc(OCC(=O)Nc2ccccc2)c(Cl)c1`, the growth was 47.5% in experiment [1]; 48.9% in [2]; 30.5% in experiment [3]; 104% in experiment [4]; 57.6% in [5]; 103% in experiment [6]. The growth is 94.8% in experiment [7]; 28.8% in experiment [8]; 32% in experiment [9]; 34.5% in [11]; 21.9% in experiment [12]; 49% in experiment [13]. Besides, the growth in [14] is 46.1%; in experiment [18], 57.3%; in experiment [19] it was 56.7%; in [16], 97.7%; in experiment [17], 102%.

Turning to `COc1ccc(/C=C2\CS(=O)(=O)C/C(=C\c3ccc(OC)cc3)C2=O)cc1`, the growth was -7.45% (active) in experiment [1]; 11.4% in experiment [2]; -52.1% (active) in [3]; -100% (active) in experiment [4]; 2.72% (active) in [5]; -51% (active) in [6]. Besides, the growth was 36% in experiment [7]; -0.95% (active) in [8]; -16.1% (active) in [9]; -41.2% (active) in experiment [11]; -44.8% (active) in [12]; -20.2% (active) in [13]. Besides, the growth is 12.3% in experiment [14]; 25.4% in [18]; -66.2% (active) in experiment [19]; 48% in [16]; 10.5% in experiment [17].

As to `COC(=O)c1oc2c(C(C)=O)c(OCCN3CCCCC3)ccc2c1C`, the growth in experiment [1] is 88.7%; in [2], 113%; in experiment [3], 119%; in experiment [4] it was 84.5%; in experiment [5], 92.1%; in experiment [6], 108%. Besides, the growth was 131% in [7]; 50.5% in [8]; 108% in experiment [9]; 97.6% in [11]; 107% in experiment [12]; 107% in experiment [13]. Also, the growth in [14] was 161%; in [18], 107%; in [15], -8.51% (active); in experiment [16] it was 107%; in experiment [17], 95.5%.

Regarding `Nc1nc(=S)ss1`, the growth in experiment [1] was 109%; in [2], 108%; in [3], 97.7%; in [4], 95.4%; in [5] it was 108%; in experiment [6] it was 109%. Besides, the growth in [7] is 92.5%; in experiment [8], 109%; in experiment [9], 90.4%; in [10] it was 80.6%; in experiment [12], 104%; in experiment [13] it was 114%. Moreover, the growth in experiment [14] is 106%; in [18], 101%; in experiment [15], 133%; in experiment [19] it was 116%; in [16], 98.2%; in [17], 104%.

Turning to `CC1(C)Cc2c(Br)c(Br)c(Br)c(OCC(O)CN3CCN(c4ccccn4)CC3)c2O1` (configuration not stated), the growth in experiment [1] was 77.1%; in experiment [2], 95.3%; in experiment [3], 106%; in experiment [4] it was 47.7%; in experiment [5], 66%; in experiment [6], 85.8%. Besides, the growth in experiment [7] is 96.2%; in experiment [8], -14.3% (active); in experiment [9], 52.9%; in experiment [11] it was 52.1%; in [12], 88.6%; in experiment [13] it was 102%. For the same compound, the growth is 112% in experiment [14]; 102% in [18]; -11.7% (active) in experiment [15]; 89.2% in experiment [16]; 75.3% in experiment [17].

Regarding `CC1=C[S+](c2ccccc2)c2cccc3cc4ccccc4c1c23` (configuration not stated), the growth in experiment [1] was -65.2% (active); in experiment [2], -1.91% (active); in experiment [3] it was -60.2% (active); in experiment [4], -39.5% (active); in [5], 2.15% (active); in experiment [6], 15.3%. The growth in experiment [7] was 27.5%; in [8], 4.35% (active); in experiment [9], -23.5% (active); in experiment [11] it was -32.5% (active); in [12] it was -9.27% (active); in [13] it was -32.7% (active). The growth in experiment [14] was 17.4%; in experiment [18], 0.639% (active); in experiment [19], -82.9% (active); in experiment [16], 69.5%; in experiment [17], 27%.

As to `CCOC(=O)C1CN(Cc2ccccc2)C(=O)C1=O` (configuration not stated), the growth is 114% in experiment [1]; 110% in [2]; 108% in experiment [3]; 64.3% in [4]; 113% in experiment [5]; 104% in [6]. The growth in experiment [7] was 91.6%; in experiment [8] it was 22.9%; in [10] it was 27%; in experiment [11], 95.6%; in experiment [12], 107%; in experiment [13], 95.2%. For the same compound, the growth in experiment [14] was 91.9%; in [18] it was 107%; in experiment [15], 109%; in experiment [19] it was 105%; in [17], 109%.
